From PubChem BioAssay (NCATS) come the findings set out here.

Each structure is given as a SMILES string. Active and inactive are the calls of the source. The call rests on the fitted dose curve.

A short description of this experiment: qHTS drug screen for cell cycle checkpoint inhibitors in PARPi-resistant BRCA-mutant ovarian cancer cell lines. (AID 1963452). The note with it: PEO1/OlaR viability, CellTiter-Glo luminescence, 96 h, stronger effect = lower value. An excerpt:
Women's Malignancies Branch, Center for Cancer Research (CCR),
National Cancer Institute (NCI), National Institutes of Health (NIH), Bethesda, MD
Poly (ADP-ribose) polymerase inhibitors (PARPis) have changed the treatment paradigm in breast cancer gene (BRCA) - mutant high-grade serous ovarian carcinoma (HGSC). However, most patients eventually develop resistance to PARPis, highlighting an unmet need for improved therapeutic strategies. Using high-throughput drug screens, we identified ataxia telangiectasia and rad3-related protein/checkpoint kinase 1 (CHK1) pathway inhibitors as cytotoxic and further validated the activity of the CHK1 inhibitor (CHK1i) prexasertib in PARPi-sensitive and -resistant BRCA-mutant HGSC cells and xenograft mouse models. CHK1i monotherapy induced DNA damage, apoptosis, and tumor size reduction. We then conducted a phase 2 study (NCT02203513) of prexasertib in patients with BRCA-mutant HGSC. The treatment was well tolerated but yielded an objective response rate of 6% (1 of 17; one partial response) in patients with previous PARPi treatment. […] BRCA reversion mutation in previously PARPi-treated BRCA-mutant patients was not associated with resistance to CHK1i.
Among others, 1082 oncology drugs, both approved and investigational, were prioritized based on their status in clinical trial development. […] Drugs with average Z-AUC values less than -1.0 in all three cell lines were classified as "hits" resulting in 151 oncology drug hits. The screen also confirmed cross-resistance between olaparib and other PARPis (rucaparib, niraparib, and talazoparib) in PARPi-resistant PEO1/OlaR and PEO4.
[1] G. L. Lin, K. M. Wilson, M. Ceribelli, B. Z. Stanton, P. J. Woo, S. Kreimer, E. Y. Qin, X. Zhang, J. Lennon, S. Nagaraja, P. J. Morris, M. Quezada, S. M. Gillespie, D. Y. Duveau, A. M. Michalowski, P. Shinn, R. Guha, M. Ferrer, C. Klumpp-Thomas, S. Michael, C. McKnight, P. Minhas, Z. Itkin, E. H. Raabe, L. Chen, R. Ghanem, A. C. Geraghty, L. Ni, K. I. Andreasson, N. A. Vitanza, K. E.Warren, C. J. Thomas, M. Monje, Therapeutic strategies for diffuse midline glioma from high-throughput combination drug screening. Sci. Transl. Med. 11, (2019).
[2] T. M. Yamamoto, A. McMellen, Z. L. Watson, J. Aguilera, R. Ferguson, E. Nurmemmedov, T. Thakar, G. L. Moldovan, H. Kim, D. M. Cittelly, A. M. Joglar, E. P. Brennecke, H. Wilson, K. Behbakht, M. J. Sikora, B. G. Bitler, Activation of Wnt signaling promotes olaparib resistant ovarian cancer. Mol. Carcinog. 58, 1770 - 1782 (2019).
PROTOCOL TABLE (as described by Inglese J, Shamu CE and Guy RK. 2007)
SEQUENCE No. (e.g., 1, 2, 3, etc.); […] (e.g., Cells, Incubation, Reagent, etc.); VALUE; DESCRIPTION.
1; Compounds; 20nL; 1536-well white tissue culture-treated plates.
2; Cells; 5 uL; PEO1, PEO4, and PEO1/OlaR cells at 600 cells per well.
3; Incubation; 96 hr; 37C, 95% humidity, 5% CO2.
4; Reagent; 3 uL; CellTiter-Glo (Promega).
5; Incubation; 15 min; room temperature.
6; Detection; Luminescence, PHERAstar (BMG Labtech) plate reader.
NOTES (numbers refer to Sequence numbers above)
1. MIPE 5.0 compounds were acoustically dispensed by Echo Acoustic Liquid Handler (Beckman Coulter Life Sciences). Each compound was plated at an 11-point concentration range with 1:3 dilution. Bortezomib, a proteasome inhibitor (final concentration, 20 uM), was used as a positive.
2. PEO1, PEO4, and PEO1/OlaR were trypsinized and dispensed in 5 uLof growth medium using a Multidrop Combi dispenser at a density of 600 cells per well to allow compounds to be present during the exponential growth phase.
3. Plates were incubated for 96 hours at standard incubator conditions and covered by a stainless steel gasketed lid to prevent evaporation.
4. Three microliters of CellTiter-Glo (Promega) were added to each well.
5. Plates were incubated at room temperature for 15 min with a stainless-steel lid in place.
6. Luminescence readings were taken using PHERAstar (BMG Labtech). […]

[1] abbreviates: measured here: PEO1 parental Z-AUC.

For the molecule `CCOCC(O)COc1ccc(NC(=O)CC[S+](C)C)cc1` (configuration not stated), the Z-AUC is 0.72 (inactive). Also, under setting [1], the Z-AUC is 0.893. Moreover, the Z-AUC (measured here: PEO4 Z-AUC) is 1.15.

In the case of `O=c1oc2c(O)c(O)cc3c(=O)oc4c(O)c(O)cc1c4c23`, the Z-AUC was 0.559 (inactive). In addition, the Z-AUC under setting [1] stood at 0.754. The Z-AUC (measured here: PEO4 Z-AUC) amounted to 0.513.

Turning to `C[C@]12C=CC(=O)C=C1CC[C@@H]1[C@@H]2C(=O)C[C@@]2(C)[C@H]1CC[C@]2(O)C(=O)CO`, the Z-AUC was -0.919 (inactive). The Z-AUC under setting [1] was -0.762. Besides, the Z-AUC (measured here: PEO4 Z-AUC) was -0.828.

On to `COc1cc2ncnc(Nc3cccc(Cl)c3)c2cc1OC`, for which the Z-AUC is 0.0605 (inactive). The Z-AUC under setting [1] came out at 0.96. For the same molecule, the Z-AUC (measured here: PEO4 Z-AUC) is 0.239.

Regarding `S=P(N1CC1)(N1CC1)N1CC1`, the Z-AUC was 0.79 (inactive). The Z-AUC under setting [1] came to 1.48. For the same molecule, the Z-AUC (measured here: PEO4 Z-AUC) was determined as 1.59.

In the case of `CCCOc1ccc(C(=O)OCCN(CC)CC)cc1N`, the Z-AUC was 1.6 (inactive). Under setting [1], the Z-AUC was found to be 1. The Z-AUC (measured here: PEO4 Z-AUC) was 0.987.

For `CCCCOc1ccc(CC(=O)NO)cc1`, the Z-AUC was -0.866 (inactive). For the same molecule, the Z-AUC under setting [1] was -0.714. Also, for the setting “measured here: PEO4 Z-AUC”, the Z-AUC is -0.748.

Turning to `NNC(=O)c1ccncc1`, the Z-AUC is 0.416 (inactive). Also, under setting [1], the Z-AUC worked out at 1.78. The Z-AUC (measured here: PEO4 Z-AUC) was 1.56.

In the case of `CNC1CCCN(c2c(F)cc3c(=O)c(C(=O)O)cn(C4CC4)c3c2OC)C1` (configuration not stated), the Z-AUC was 1.39 (inactive). Also, the Z-AUC under setting [1] stood at 1.15. Besides, under “measured here: PEO4 Z-AUC”, the Z-AUC was found to be 1.09.

On to `COc1c(N2CCNC(C)C2)c(F)cc2c(=O)c(C(=O)O)cn(C3CC3)c12` (configuration not stated), for which the Z-AUC was 0.833 (inactive). The Z-AUC under setting [1] was 0.836. Besides, the Z-AUC (measured here: PEO4 Z-AUC) amounted to 0.282.

Take `CC(C)OC(=O)C(C(=O)OC(C)C)=C1SC=CS1`: the Z-AUC was 1.21 (inactive). Moreover, under setting [1], the Z-AUC was 0.837. Also, where the note is “measured here: PEO4 Z-AUC”, the Z-AUC is 1.06.

Regarding `COCCCOc1cc(C[C@@H](C[C@H](N)[C@@H](O)C[C@H](C(=O)NCC(C)(C)C(N)=O)C(C)C)C(C)C)ccc1OC`, the Z-AUC is 1.16 (inactive). Under setting [1], the Z-AUC was found to be 1.52. Moreover, the Z-AUC (measured here: PEO4 Z-AUC) is 1.51.

On to `O=C(O)c1cccnc1`, for which the Z-AUC was 0.136 (inactive). Further, the Z-AUC under setting [1] was -0.782. Further, under “measured here: PEO4 Z-AUC”, the Z-AUC is -0.146.

With `CCCCS(=N)(=O)CCC(N)C(=O)O` (configuration not stated), the Z-AUC was -0.0852 (inactive). For the same molecule, the Z-AUC under setting [1] was 0.0714. Moreover, the Z-AUC (measured here: PEO4 Z-AUC) amounted to 0.126.
